Measurements as given in PubChem BioAssay.
Entries with a potency or affinity are not part of this list. Records with an inconclusive call do not appear. The source made the active and inactive calls.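 The calls were made as follows, unless noted: active = falling signal with fitted half-maximal potency no higher than twice the top valid tested dose; inconclusive = poor fit quality, or flat fit spanning -70% to -30%; inactive = potency over limit, rising signal, or flat fit inside 30%.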

Assays:
[1] = fungal growth arrest, C. neoformans – Alamar Blue, cherry-picks, dose response (AID 686998)
[2] = C. neoformans lysis by adenylate kinase leakage – AK release luminescence, cherry-picks, dose response (AID 687000;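 active = fitted dose curve reaches 40% lysis signal rise at or below the highest valid concentration tested for that sample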;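 also: luminescent detection of adenylate kinase leaking from lysed yeast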)
[3] = viability loss in HepG2 hepatoma cells – cell-based, cherry-picks, set 2, cytotoxicity control, dose response (AID 687002;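 active = a dose-response fit showing signal loss, with half-maximal concentration no higher than twice the top tested dose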)
[4] = viability loss in HeLa cells – cell-based, ATP luminescence, cherry-pick samples, cytotoxicity control, dose response (AID 687004;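 active = a fitted half-maximal concentration no higher than twice the top valid tested dose, with signal falling as cells die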)

Measured: outcome

CCS(=O)(=O)NCC[C@@H]1CC[C@@H](NS(=O)(=O)c2cccc(F)c2)[C@@H](CO)O1
inactive: all assays above

Cc1noc(C)c1S(=O)(=O)Nc1ccc2c(c1)C(=O)N([C@@H](C)CO)C[C@H](C)[C@@H](CN(C)Cc1ccc3c(c1)OCO3)OCCCC[C@@H](C)O2
inactive: all assays above

Cc1ccc(NC(=O)[C@H](C)NC(=O)C2CCN(C(=O)[C@@H](N)C(C)C)CC2)cc1
inactive: all assays above

C[C@@H]1CN([C@H](C)CO)C(=O)c2cc(NC(=O)Nc3cccc4ccccc34)ccc2O[C@@H](C)CCCCO[C@@H]1CN(C)Cc1ccc2c(c1)OCO2
inactive: all assays above

CO[C@H]1CC[C@@H]2CCOc3c(C#N)cccc3C(=O)N(C)C[C@H](OC)[C@@H](C)C(=O)N(C)C[C@@H]1O2
inactive: all assays above

CCS(=O)(=O)N1CCCCN2[C@H](CO)[C@@H](c3ccc(-c4ccc(C#N)cc4)cc3)[C@@H]2C1
inactive: all assays above

CO[C@@H]1CN(C)C(=O)c2cc(NS(=O)(=O)c3ccc(C)cc3)ccc2OC[C@@H](C)N(C)C[C@@H]1C
inactive: all assays above

O=C(C[C@@H]1CC[C@@H]2[C@H](COC[C@H](O)CN2S(=O)(=O)c2ccc(Oc3ccccc3)cc2)O1)NC1CCC1
inactive: all assays above

CO[C@H]1CN(C)C(=O)c2cc(NS(=O)(=O)CC(F)(F)F)ccc2OC[C@H](C)N(Cc2cccnc2)C[C@@H]1C
inactive: all assays above

COc1ccc(CNC(=O)C[C@H]2CC[C@H]3[C@@H](COc4ccc(NC(=O)C5CC5)cc4C(=O)N3C)O2)cc1
inactive: all assays above
